# Bioassay records: PubChem, National Center for Advancing Translational Sciences (NCATS)
# Compounds with a hit are over-represented: about 19% of the library has one in this group of screens.
# TDP1 cell CPT: DT40-hTDP1 cell growth loss with CPT | AID 686979 | Potency, µM (top dose mostly 46.2 µM), hits mostly inhibitors | 420,000 tested, 12% active | chicken DT40 Tdp1-/-;hTDP1 cells + 20 nM CPT, ATP luminescence, 48 h; note: nearly all actives have a fitted effect of over 55% in size
#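 Chicken DT40 Tdp1-/- cells complemented with human TDP1, 400 cells/well, exposed to compounds plus 20 nM camptothecin for at least 48 h at 37 C; viability read as ATP content by CellTiter-Glo luminescence.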
# VP16 counter: inhibits Gal4-VP16 luciferase reporter, ROR gamma counter-screen | Drosophila S2 Gal4-VP16 UAS-luciferase, luminescence, 20 h | Potency, µM (top dose mostly 53.6 µM), usual class: inhibitors | 310,000 tested, 3.5% active | AID 2546;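 note: Gal4-VP16 expression switched on by copper sulfate through the metallothionein promoter; nearly all actives have a fitted effect of over 50% in size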
# TDP1 cell noCPT: qHTS for Inhibitors of human tyrosyl-DNA phosphodiesterase 1 (TDP1): qHTS in cells in absence of CPT; 420,000 tested, 15% active; Potency, µM (top dose mostly 46.2 µM), actives largely listed as inhibitors; DT40 Tdp1-/- hTDP1 cells, no CPT, ATP luminescence, 48 h; note: nearly all actives have a fitted effect of over 55% in size
#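 Stably hTDP1-transfected Tdp1-null chicken DT40 cells were treated with library compounds minus camptothecin and grown for at least 48 hr at 37 °C, after which cellular ATP was quantified by luminescence.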
# TDP1 block: inhibitors of human tyrosyl-DNA phosphodiesterase TDP1; Q9NUW8; recombinant TDP1, AlphaScreen DNA substrate cleavage; Potency, µM (doses to about 130 µM), hits mostly inhibitors; 350,000 tested, 0.28% active; AID 485290; note: nearly all actives have a fitted effect of over 40% in size
# Target sequence (Q9NUW8 whole entry, looked up): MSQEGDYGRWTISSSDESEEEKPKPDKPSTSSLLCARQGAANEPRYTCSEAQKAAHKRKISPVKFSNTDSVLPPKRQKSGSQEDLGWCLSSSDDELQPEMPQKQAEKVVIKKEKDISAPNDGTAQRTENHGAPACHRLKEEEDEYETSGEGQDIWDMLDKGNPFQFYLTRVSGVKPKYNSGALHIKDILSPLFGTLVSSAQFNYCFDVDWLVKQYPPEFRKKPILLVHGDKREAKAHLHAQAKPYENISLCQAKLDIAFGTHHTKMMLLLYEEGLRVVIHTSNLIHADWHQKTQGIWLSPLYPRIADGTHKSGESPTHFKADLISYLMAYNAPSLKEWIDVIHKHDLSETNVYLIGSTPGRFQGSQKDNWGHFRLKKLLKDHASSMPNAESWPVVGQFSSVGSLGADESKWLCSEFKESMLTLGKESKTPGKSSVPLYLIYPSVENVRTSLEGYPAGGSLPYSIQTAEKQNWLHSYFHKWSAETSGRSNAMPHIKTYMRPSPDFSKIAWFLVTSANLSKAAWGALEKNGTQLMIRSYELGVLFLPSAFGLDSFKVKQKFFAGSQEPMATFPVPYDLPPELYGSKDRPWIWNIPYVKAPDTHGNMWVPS
#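 Compounds were preincubated with Tdp1 (1 nM final) for 15 min at room temperature before substrate (15 nM final) started a 5 min reaction; beads (10 ug/ml final) were then added for 10 min before AlphaScreen detection.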
# RORgamma inh: ROR gamma (mouse) transcription inhibition; P51450; 310,000 tested, 5.4% active; Potency, µM (series often up to 53.6 µM), most hits filed as inhibitors; AID 2551; Drosophila S2 Gal4-RORgamma UAS-luciferase reporter, 20 h; note: nearly all actives have a fitted effect of over 60% in size
#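 Luminescence from a UAS-regulated Photinus luciferase reporter in stably transfected Drosophila Schneider cells is measured; decreased signal marks ROR gamma inhibition. Fusion expression is induced by 700 uM copper sulfate for 20 hr.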
# Numbers stand for hits; . = inactive; ? = inconclusive; / = no result given; ! = not confirmed by another sample; [ ] = remark or other dose. Calls come from the whole dose curve; as a rule, active = well fitted curve in the direction sought with a large enough effect; inconclusive = small, poorly fitted or top-dose-only effect, or another doubt; inactive = no such curve, though single readings can be large; an effect the other way counts as inactive or inconclusive.
SMILES,TDP1 cell CPT,VP16 counter,TDP1 cell noCPT,TDP1 block,RORgamma inh
O=C(CCCn1c(=O)[nH]c2ccccc2c1=O)NCCSCc1ccccc1,.,.,.,.,.
Cn1c(=O)c2c3c(sc2n2c(SCc4ccc5c(c4)OCO5)nnc12)COC(C)(C)C3,/,.,/,.,.
COc1ccc(N(CC(=O)N2c3ccccc3CC2C)S(=O)(=O)c2c(C)noc2C)cc1 (stereo not given),?,.,?,.,.
COC(=O)c1ccc(CSc2nc3ccccc3[nH]2)o1,.,?,.,.,.
Cc1ccc(CNc2ncnc3cc(Cl)ccc23)o1,10.3µM,?,13µM,.,.
CCOC(=O)c1cccc(NC(=O)CC2C(=O)N(c3ccc(Cl)cc3)C(=O)N2C2CCCC2)c1 (stereo not given),20.6µM,/,18.4µM,.,/
CC1(C)CC(=O)C2=C(C1)Nc1ccccc1NC2,.,.,.,.,12.6µM
COc1ccccc1NC(=O)COC(=O)c1cc2c(s1)CCC2,.,/,.,10µM,/
CCc1cccc(C)c1NC(=S)NCC1CCN(c2ccc(OC)cc2)C1 (stereo not given),20.6µM,7.08µM,20.6µM,.,6.31µM
Cc1ccc(C(=O)Nc2ccccc2OC(F)F)cc1,.,.,.,.,.
Cc1ccc2occ(-c3cc(-c4ccc(Cl)cc4)nc4c3COc3ccccc3-4)c(=O)c2c1,.,/,.,.,/
CCOc1cccc(C(=O)Nc2cccc(-c3nnc(-c4ccccc4)o3)c2)c1,15µM,.,18µM,.,.
COc1ccc(CCNc2nc(-c3cccnc3)nc3ccccc23)cc1OC,13µM,.,9.2µM,.,.
CC(=O)Nc1ccc(C(=O)Nc2ccc3c(c2)N(C2CCCC2)C(=O)c2ccccc2S3)cc1,21µM,/,16µM,.,/
CCOc1ccc(/C=C/C2=Cc3c(sc(NC(=O)CSc4n[nH]c(N)n4)c3C#N)C(C)(C)C2)cc1,13µM,.,15µM,.,.
COC(=O)c1ccc(N2CCc3ccccc32)c([N+](=O)[O-])c1,?,.,.,/,.
CCOC(=O)c1cc(S(=O)(=O)N2CCN(c3ccc(C(C)=O)cc3)CC2)[nH]n1,18µM,/,16µM,.,/
NNc1nc(-c2ccccc2)nc2sc3c(c12)CCCC3,?,?,21µM,.,?
CC(C)(C)c1nnc(N/N=C/c2ccc(Br)cc2)n(N)c1=O,?,2.82µM,?,.,2.82µM
O=C(NC(NC(=S)Nc1cc(Cl)ccc1Cl)C(Cl)(Cl)Cl)c1ccco1 (stereo not given),?,.,.,.,.
Cc1ccc(-c2noc(CN(C(=O)c3ccc4c(c3)OCO4)C(C)C)n2)cc1,?,.,?,.,?
O=C(Nc1ccc(-c2csc(Nc3cccc(C(F)(F)F)c3)n2)cc1)c1cc([N+](=O)[O-])cc(C(F)(F)F)c1,14.6µM,.,16.4µM,.,.
NC(=S)Nc1ncc(C(F)(F)F)cc1Cl,.,?,.,.,7.08µM
Cc1nn(C)cc1C(C(=O)NC1CCCCC1)N(C(=O)Cc1cccs1)c1ccc(Cl)cc1 (stereo not given),2.91µM,.,6.51µM,.,.[10 µM]
COc1ccc(CC2C(=O)NC(C)C(=O)N(C)C3Cc4ccc(cc4)Oc4cc(ccc4O)CC(C(=O)NC(C)C(=O)NC(C)C(=O)N2C)N(C)C3=O)cc1 (stereo not given),0.018µM,/,0.16µM,/,/
SMILES,TDP1 cell CPT,VP16 counter,TDP1 cell noCPT,TDP1 block,RORgamma inh
Cc1ccc(C)c(N2CCN(c3nnnn3-c3ccccc3)CC2)c1,?,.,?,.,.
Cc1cc(C)n(-c2ccc(C(=O)NCC(c3ccco3)N3CCCC3)cc2)n1 (stereo not given),?,/,.,.,/
Oc1ccc2ccccc2c1/C=N/c1nccs1,.,.,.,.,.
CC(=O)COc1ccc(-c2csnn2)cc1,.,.,.,.,.
Cc1sc(N)nc1-c1ccc(Oc2ccccc2)cc1,?,.,?,.,?
NNc1nc(-c2ccccc2)c2ccccc2n1,.,?,.,.,7.9µM
CN1CCN(S(=O)(=O)c2cc(C(F)(F)F)ccc2Cl)CC1,.,.,.,.,.
CCOc1ccc(NC(=O)Nc2ccc3nccnc3c2)cc1,?,.,15µM,.,?
O=C(NC1CCCCCC1)c1ccc2c(c1)sc1nc(-c3ccccc3)cn12,9.2µM,/,16µM,.,/
COc1ccc(-c2c(C(F)(F)F)[nH]n3c(=O)cc(-c4ccccc4)nc23)cc1,?,.,?,/,.
COc1ccc(-c2nc3c4ccccc4ccn3c2Cc2ccc(C)cc2)cc1OC,?,/,20.6µM,/,/
CCOC(=O)c1cc2oc(C)cc2n1CC(=O)OC1CCCCC1,.,.,.,.,.
COc1ccc(C(=O)NCCCOC(=O)c2ccc(OC)cc2)cc1,.,.,.,.,.
Nc1nc(N)c2c(OCc3ccc(C(F)(F)F)cc3)cccc2n1,5µM,/,3.2µM,/,/
Cc1ccccc1CSCC(=O)N1CCN(c2ccccc2)CC1,.,.,?,.,.
CCOc1ccc(-c2cc(C(=O)O)c3ccccc3n2)cc1,?,10µM,?,.,7.94µM
Cc1nc2scc(C)n2c(=O)c1S(=O)(=O)Nc1ccc(OC(F)(F)F)cc1,20.6µM,?,14.6µM,.,?
O=C(N/N=C/c1ccc2c(c1)OCO2)c1sc2cc(Cl)ccc2c1Cl,5.8µM,.,5.17µM,.,.[10 µM]
CN(C)/C=C/C(=O)c1cccc(C(F)(F)F)c1,.,.,.,.,.
CCOC(=O)[C@H]1[C@H]2COc3ccc(Cl)cc3[C@@H]2N2C(=O)c3cc(Br)ccc3NC(=O)[C@@]12C,16µM,/,21µM,.,/
CC[C@]12c3[nH]c4cc(-c5ccco5)ccc4c3CCN1C(=O)[C@@H](CC(=O)NCc1ccco1)C[C@@H]2C(=O)N1CCN(C(=O)C2CC2)CC1,16µM,/,16µM,.,/
Cc1ccc(-c2csc3nc[nH]c(=S)c23)cc1C,7.3µM,?,21µM,.,0.45µM
CC(C)(C)n1nnnc1C(c1cccnc1)N1CCN(c2ccccn2)CC1 (stereo not given),?,.,.,.,.
CCn1nc(NC(=O)CC(C)C)c2cc3ccc(C)cc3nc21,29µM,.,?,/,.
O=C(Nc1ccc(Br)cc1)c1ccc(F)c(S(=O)(=O)N2CCN(c3ccccn3)CC2)c1,?,?,7.3µM,.,.
COC(=O)c1cc(CSc2nnc(-c3ccccc3)c(-c3ccccc3)n2)oc1C,23.1µM,.,20.6µM,.,.
CC1(C)Cc2nc3sc4c(=O)[nH]cnc4c3cc2CS1,?,.,?,.,.
COc1ccc(-c2cc(NC=O)c3ncc(-c4cccc(C(=O)NCCN(C)C)c4)n3c2)c(OC)c1,3.3µM,/,3.7µM,/,/
COc1ccc(C(=O)NCCSC2CCCCC2)cc1,.,?,.,.,.
